Rows were chosen to be rich in hits. Some 5.7% of all compounds tested hit in one or more screens of this group.
Gal4-VP16 FLuc: inhibits Gal4-VP16 luciferase reporter, ROR gamma counter-screen | Drosophila S2 Gal4-VP16 UAS-luciferase, luminescence, 20 h | Potency, µM (series often up to 53.6 µM), usual class: inhibitors | 310,000 tested, 3.5% active | AID 2546;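 further: Gal4-VP16 expression switched on by copper sulfate through the metallothionein promoter; nearly all actives have a fitted effect of over 50% in size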
RORgamma inh: ROR gamma (mouse) transcription inhibition; P51450; Potency, µM (highest dose often 53.6 µM), hits mostly inhibitors; 310,000 tested, 5.4% active; Drosophila S2 Gal4-RORgamma UAS-luciferase reporter, 20 h; further: nearly all actives have a fitted effect of over 60% in size
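Luminescence from a UAS-regulated Photinus luciferase reporter in stably transfected Drosophila Schneider cells is measured; decreased signal marks ROR gamma inhibition. Fusion expression is induced by 700 uM copper sulfate for 20 hr.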
B2AR arrestin: beta2AR (human) beta-arrestin recruitment activity; beta-arrestin recruitment to beta2AR, cell-based reporter; Potency, µM (doses to about 46.1 µM), actives largely listed as activators; P07550; 330,000 tested, 0.02% active; further: nearly all actives have a fitted effect of over 65% in size
NPSR antag: blocks cAMP signaling of the human neuropeptide S receptor. Q6W5P4. CHO-NPSR cells, cAMP TR-FRET, antagonist mode. Potency, µM (highest dose often 38.3 µM), actives largely listed as inhibitors. 220,000 tested, 1% active. AID 1461; further: nearly all actives have a fitted effect of over 50% in size
Target sequence (Q6W5P4 whole entry, looked up): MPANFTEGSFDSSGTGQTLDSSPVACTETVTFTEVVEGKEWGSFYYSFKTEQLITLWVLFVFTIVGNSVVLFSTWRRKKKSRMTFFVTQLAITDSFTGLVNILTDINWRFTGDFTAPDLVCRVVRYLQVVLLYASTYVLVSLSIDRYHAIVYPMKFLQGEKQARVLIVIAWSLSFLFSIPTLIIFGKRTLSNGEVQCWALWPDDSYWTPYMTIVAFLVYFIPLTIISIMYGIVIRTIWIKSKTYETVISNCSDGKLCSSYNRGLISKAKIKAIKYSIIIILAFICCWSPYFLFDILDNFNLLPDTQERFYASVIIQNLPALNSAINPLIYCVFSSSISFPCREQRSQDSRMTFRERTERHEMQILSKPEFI
Large screens that a line does not name were inactive. The call rests on the fitted dose curve; in most records, active means well fitted curve in the direction sought with a large enough effect; inconclusive means small, poorly fitted or top-dose-only effect, or another doubt; inactive means no such curve, though single readings can be large; an effect the other way counts as inactive or inconclusive.

Cc1cc(C)cc(NS(=O)(=O)c2ccc(NC(=S)NC(=O)c3ccc(Br)o3)cc2)c1	Gal4-VP16 FLuc 7.94µM, RORgamma inh 3.55µM, NPSR antag inconclusive
CSc1nnc(-c2ccccc2SC)o1	none
CCCc1nnc(NC(=S)Nc2ccccc2)s1	Gal4-VP16 FLuc 0.63µM, RORgamma inh 0.63µM
O=C(c1ccccc1)c1cc(Cl)ccc1N1C(=O)C=CC1=O	Gal4-VP16 FLuc 16µM, RORgamma inh inconclusive, NPSR antag inconclusive
NCCC[C@@H](CC(=O)N[C@@H]1CCCC[C@H]1C(=O)N[C@H](CC(=O)N[C@@H](CCC(=O)O)CC(=O)O)Cc1ccccc1)NC(=O)C[C@H](Cc1c[nH]c2ccccc12)NC(=O)[C@@H]1CNCC[C@H]1N	none (no result: B2AR arrestin, NPSR antag)
Cn1cccc1C(=O)Nc1nc(-c2ccccn2)cs1	Gal4-VP16 FLuc 3.98µM, RORgamma inh 1.58µM, B2AR arrestin inconclusive, NPSR antag inconclusive
CCOc1cc(NC(=S)Nc2ccccc2OC)c(OCC)cc1NC(=O)c1ccccc1C	Gal4-VP16 FLuc 2.24µM, RORgamma inh 1.78µM, NPSR antag inconclusive
CN1CCN(c2ccc(S(=O)(=O)N3CCCCC3)cc2NC(=O)c2ccc3ccccc3c2)CC1	Gal4-VP16 FLuc 8.91µM, RORgamma inh 11.2µM
O=C(O)c1cccc(NC(=S)N/N=C/c2cccc(O)c2)c1	none
O=C(Cn1nnc2ccccc21)NNC(=O)c1ccccc1	none
Cc1cccc(C)c1NCc1n[nH]c(=S)n1-c1ccccc1	Gal4-VP16 FLuc inconclusive, RORgamma inh 2µM
CC(C)CNS(=O)(=O)c1ccc(CCC(=O)NCCc2ccccc2)cc1	none (no result: NPSR antag)
COc1ccc(NC(=S)Nc2ccccc2OC)c(OC)c1	none
CCCCCCCCCCCCCCCCC(C(=O)O)C(O)(CC(=O)O)C(=O)O (stereo not drawn)	none (no result: B2AR arrestin, NPSR antag)
CC(C)CC1NC(=O)C(CCCN)NC(=O)C(C(C)C)NC(=O)C2CCCN2C(=O)C(Cc2ccccc2)NC(=O)C(CC(C)C)NC(=O)C(CCCN)NC(=O)C(C(C)C)NC(=O)C2CCCN2C(=O)C(Cc2ccccc2)NC1=O (stereo not drawn)	Gal4-VP16 FLuc 0.282µM, RORgamma inh 0.0891µM (no result: B2AR arrestin, NPSR antag)
S=C(NCc1ccccc1)Nc1cccc2cnccc12	Gal4-VP16 FLuc inconclusive (no result: NPSR antag)
CC1=CC(C)(C)NC(=S)N1c1cc(C)cc(C)c1	Gal4-VP16 FLuc inconclusive, RORgamma inh 3.55µM
O=C(c1cc(-c2ccc(F)cc2)on1)N1CCCCCC1	none (no result: NPSR antag)
COc1ccc(C)cc1S(=O)(=O)Nc1ccc(F)c(Cl)c1	Gal4-VP16 FLuc inconclusive, RORgamma inh inconclusive
Cc1ccc(/C=C2/SC(=S)N(c3ccc(S(=O)(=O)Nc4nccs4)cc3)C2=O)cc1	Gal4-VP16 FLuc 0.79µM, RORgamma inh 5.6µM
Cc1ccc(/C=C/C(=O)c2ccccc2O)cc1	none
COc1ccccc1-c1nnc(NC(=O)Cc2ccccc2)o1	Gal4-VP16 FLuc 3.2µM, RORgamma inh 2µM (no result: NPSR antag)
CCCCCCCCCCOC(=O)Cn1c(COc2ccccc2OC)[n+](C)c2ccccc21	Gal4-VP16 FLuc 4.5µM, RORgamma inh inconclusive (no result: NPSR antag)
Cc1nc2ccccc2cc1OCc1ccccc1	Gal4-VP16 FLuc inconclusive, RORgamma inh inconclusive
COc1ccc(NC(=O)N2CC3(CCN(C(=O)c4ccco4)CC3)C2)cc1	none (no result: B2AR arrestin, NPSR antag)
O=C(O)/C=C/c1cnn(-c2ccccc2)c1	Gal4-VP16 FLuc 14.1µM, RORgamma inh 7.94µM
COc1cccc(-c2cncnc2N(C)Cc2ccco2)c1	none (no result: B2AR arrestin, NPSR antag)
COc1ccc(C(=O)NC(=S)N2CCOCC2)cc1Br	Gal4-VP16 FLuc 1.1µM, RORgamma inh 1.3µM (no result: NPSR antag)
C#Cc1cccc(C(=O)N2CCCC(C(=O)c3ccc(OC)cc3C)C2)c1 (stereo not drawn)	none (no result: NPSR antag)
COc1ccc(COC[C@H](C)[C@H](O[Si](C)(C)C)[C@@H](C)[C@H]2OC(=O)[C@H]2C)cc1	none (no result: B2AR arrestin, NPSR antag)
COc1ccc(CCn2c(C)cc(C(=O)CCl)c2C)cc1OC	Gal4-VP16 FLuc 20µM, RORgamma inh 11µM
Cc1ccc(CNC(=O)COc2ccc(C)nc2[N+](=O)[O-])cc1	none
Cc1c(C)n(Cc2ccccc2)c2ncnc(NN)c12	Gal4-VP16 FLuc 15.8µM, RORgamma inh inconclusive (no result: NPSR antag)
CCOC(=O)c1sc(NC(=O)c2cc(-c3ccccc3)nc3ccccc23)c(C#N)c1C	Gal4-VP16 FLuc inconclusive, RORgamma inh inconclusive
CO[C@@H]1COC(=O)C/C=C\[C@@H](C)[C@H](OC)COC(=O)[C@H](COCc2ccccc2)NC(=O)C/C=C\[C@H]1C	none (no result: B2AR arrestin, NPSR antag)
Cn1c(-c2ccccc2)c(C(=O)CCl)c2ccccc21	Gal4-VP16 FLuc inconclusive, RORgamma inh 7.1µM, NPSR antag inconclusive
O=C(CCC(=O)Nc1ccc(F)cc1)N/N=C/c1ccccc1	none (no result: NPSR antag)
Cc1nn2c(N)c(C#N)cnc2c1-c1ccccc1	Gal4-VP16 FLuc inconclusive, RORgamma inh inconclusive
O=C(Cc1ccccc1[N+](=O)[O-])NCc1ccco1	none
CC1CCN(C(=S)NC(=O)C2CCCCC2)CC1	Gal4-VP16 FLuc inconclusive, RORgamma inh 12.6µM

Assay outcomes deposited in PubChem BioAssay by National Center for Advancing Translational Sciences (NCATS).
